Compound activity: PubChem, several laboratories
BoNT-F LC inh – BoNT F light chain protease inhibition; Multiplex microsphere protease cleavage assay, flow cytometry; inhibition, % at 10 µM; 360,000 tested, 0.22% active; AID 588497; in the data active = inhibition above about 35%, passing the limit was not always enough; inconclusive = no clear call, values can overlap the other calls; also: plate controls were buffer without enzyme for full effect and enzyme alone for no effect
MazEF act – activators of E. coli MazEF toxin-antitoxin RNase. FAM/BHQ RNA-DNA oligo cleavage fluorescence, 5 h. activation, % at 20 µM. 350,000 tested, 0.32% active; in the data active = activation above about 50%
Target sequence (P0AE70 whole entry, looked up): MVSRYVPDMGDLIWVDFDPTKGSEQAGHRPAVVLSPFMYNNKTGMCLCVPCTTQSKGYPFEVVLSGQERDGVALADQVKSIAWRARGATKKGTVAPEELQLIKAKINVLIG
BoNT-A LC inh2 – BoNT A light chain protease inhibition | multiplex microsphere protease substrate cleavage, flow cytometry | inhibition, % at 10 µM | 360,000 tested, 0.17% active; also: plate controls were buffer without enzyme for full effect and enzyme alone for no effect
Autofluor counter – compound fluorescence in toxin protease inhibitor counterscreen. compound autofluorescence counterscreen, microsphere flow cytometry; stronger effect = higher value. AID 624483. fluorescence intensity (concentration not given with the values). 360,000 tested, 3.1% active; in the data active = fluorescence intensity above about 16000; inconclusive = no clear call, values can overlap the other calls
Anthrax LF prot – inhibitors of Bacillus anthracis lethal factor protease; P15917; multiplex microsphere protease cleavage assay, LF; inhibition, % at 10 µM; 360,000 tested, 0.12% active; also: plate controls were buffer without enzyme for full effect and enzyme alone for no effect
* marks the source's active call; other numbers are inactive results; ? = inconclusive; . = no result given; + = active, no number. Hits are enriched below; roughly 3.7% of the tested compounds scored in any of these assays. Rule as the data show it, unless noted: active = inhibition above about 30%; inconclusive = no clear call, values can overlap the other calls; inactive = below that.

SMILES	BoNT-F LC inh	MazEF act	BoNT-A LC inh2	Autofluor counter	Anthrax LF prot
Cc1cccc(NC(=O)c2ccccc2-c2ccccc2)c1	4	9	1	3287	-9
CCN(CCNC(=O)C1CCN(Cc2nc(-c3cccc(Cl)c3)oc2C)CC1)c1ccccc1	-4	11	0	20469*	-10
COc1cc(NC(=O)NS(=O)(=O)c2ccc(C)cc2)cc(OC)c1	-7	-8	?	20395*	-6
COC(=O)c1sccc1-c1ccc(/C=N/OC(=O)c2ccccc2)o1	5	-3	6	20465*	-3
COc1ccc(C(CC(=O)NC(C)c2ccc(-c3ccccc3)cc2)NC(C)=O)cc1 (centres undefined)	2	-24	-1	3620	3
CCNc1nc(N)nc(Oc2ccc(OCc3ccccc3)nn2)n1	-6	-2	-1	8311	-3
N/C(=N\OC(=O)CCC1CCCCC1)c1cccnc1	-2	4	-2	21493*	-4
Cc1oc2ccc(OC(=O)COc3c(F)c(F)c(F)c(F)c3F)cc2c1C(=O)OC(C)C	-6	-13	0	2247	-1
CCOc1ccc(C2/C(=C(/O)c3ccc(F)cc3)C(=O)C(=O)N2CCCN(C)C)cc1 (centres undefined)	4	-2	0	2408	1
CC1(C)N=C(N)NC(Nc2ccc(Br)cc2)=N1	-3	5	-2	23628*	-2
Cc1occc1C(=O)NNC(=S)Nc1ccccc1C(F)(F)F	3	-5	1	8370	-2
O=C(Nc1ccccc1)Nc1cccc(C(F)(F)F)c1	1	10	-1	4369	-7
Cc1oc2cc3c(C(=O)N4CCCCC4)c(C)oc3cc2c1C(=O)N1CCCCC1	4	-3	2	8033	0
CN(C)C=Nc1c(Br)cc(Br)c2nonc12	?	228*	71*	10842	6
COc1cc(C(O)c2nc(-c3cccc(C(C)C)c3)cs2)ccc1F (centres undefined)	8	.	0	3873	-5
C=CCC1(N(C(C)=O)c2ccccc2)CCCCC1	0	1	0	2749	0
CN(C)CCNS(=O)(=O)c1ccc2c3c(cccc13)C(=O)N2	-20	4	-4	3832	-2
O=C(c1ccccc1)c1ccc2nc(-c3ccco3)c(-c3ccco3)nc2c1	-9	-5	42*	3903	15
COc1ccccc1N(C)S(=O)(=O)c1ccc(C(=O)OCC(=O)N2CCCCCC2)cc1	-3	5	0	4153	-4
COc1cccc(C2NC(=O)NC(C)=C2C(=O)Nc2ccc(C)cc2)c1OC (centres undefined)	-21	5	-2	9014	-14
COc1ccccc1CNc1nc2cc(-c3ccccc3C)sc2c(=O)n1C	-1	.	0	3799	-3
CC(C)c1ccc(/C=C/c2[nH]c(=O)[nH]c(=O)c2[N+](=O)[O-])cc1	37*	5	0	3823	9
CCOC(=O)C1CCCCN1C(=O)CCc1c(C)nc2ncnn2c1C (centres undefined)	-5	9	-5	21476*	2
COc1cccc(CC2(CO)CCCN(CC3=Cc4cc(Cl)ccc4OC3)C2)c1 (centres undefined)	-4	-15	1	3585	-2
CCCNS(=O)(=O)c1cccc(C(=O)NC2CCCc3ccccc32)c1 (centres undefined)	3	-2	1	22288*	-1
SMILES	BoNT-F LC inh	MazEF act	BoNT-A LC inh2	Autofluor counter	Anthrax LF prot
CCOc1ccccc1C(=O)Nc1cc(Cl)ccc1O	-19	68*	0	3764	-4
COc1ccccc1/C=C1/SC(=S)N(CCC(=O)Nc2cccnc2)C1=O	0	435*	1	5271	-1
CCc1ccc(OCC(=O)NNC(=O)CSc2nnc(-c3ccc(C)cc3)n2C)cc1	0	-1	1	2501	0
O=C(O)CSc1nnc(-c2ccc3c(c2)OCO3)o1	-2	0	1	16221*	1
CCN1CCN(C(=O)c2ccccc2N(Cc2ccccc2)S(=O)(=O)c2ccc(C)cc2)CC1	1	16	?	21954*	-3
Cn1c(=O)c(Nc2ccc(O)cc2)c2c3c(cccc31)C(=O)c1ccccc1-2	3	64*	2	1738	-5
CCc1ccc(-n2ccc(=O)c(C(=O)O)n2)cc1	22	6	-2	4144	-1
COc1ccc(CCNC(=O)c2ccc(N3CCCC3=O)cc2)cc1OC	-6	-1	-4	21331*	0
COc1ccc(NC(=O)Nc2ccc(Br)cn2)cc1OC	-13	3	-4	17621*	-3
CCOC(=O)c1cc(OC(=O)c2ccccc2OC)n(-c2ccccc2)n1	11	-19	?	20755*	-16
CC1Cc2ccccc2N1C(=O)CSc1nnc(-c2ccc(S(=O)(=O)N3CCCC3)cc2)o1 (centres undefined)	-4	-6	?	20428*	-1
Cc1cccc(C)c1NC(=O)C(=O)NCC1CCCN1S(=O)(=O)c1cccs1 (centres undefined)	9	-4	-3	9945	11
Cc1occc(=O)c1OCc1ccc(Cl)cc1Cl	-14	-20	2	2785	-2
Cc1cc2nnc(SCC(=O)N3C(C)CCCC3C)n2c(N)n1 (centres undefined)	-2	0	?	22651*	-7
COc1cc2c(cc1OC)[C@@H](Cc1ccc(OCCC#N)cc1)N(C)CC2	40*	7	-1	3356	-1
CCOc1ncccc1C(=O)OCC(=O)Nc1ccc2c(c1)OCCO2	-7	0	0	3470	-5
CC1Cc2ccccc2N1C(=O)CSc1nnc(-c2ccccc2)c(-c2ccccc2)n1 (centres undefined)	?	1	?	16388*	?
COCCOC(=O)C1=C(C)N=C2SCCC(=O)N2C1c1cccc(Br)c1 (centres undefined)	-6	4	-3	17065*	1
COCc1ccc(C(=O)N2CCCC(C(=O)c3ccc(Cl)cc3C)C2)o1 (centres undefined)	4	-30	1	4231	-1
CCOC(=O)[C@]12CCCC=C1N(Cc1ccc3c(c1)OCO3)C(=O)[C@H](CC(=O)N1CCC(c3ccccc3)CC1)C2	-2	.	1	5962	4
O=C(Nc1cccc(C(=O)O)c1)/C(=C\c1ccccc1)NC(=O)c1ccccc1Cl	41*	1	4	5393	2
Fc1ccc(C(c2nnnn2CCc2ccccc2)N2CCCc3ccccc32)cc1 (centres undefined)	-33	-2	-2	5148	-6
CC(C)(CNC(=O)CC1C(=O)NCCN1Cc1cccc(F)c1F)N1CCOCC1 (centres undefined)	-3	7	1	5443	1
O=C(Cn1c(=O)cnc2ccccc21)N1CCN(S(=O)(=O)c2ccccc2Br)CC1	-2	-4	1	5563	-6
CCN(CC)c1ccc2cc(-c3nc(-c4cc5ccccc5oc4=O)cs3)c(=O)oc2c1	23	-118	87*	7684	47*
CCC1CCCCN1c1nc(-c2cccc(OC)c2O)nc2ccccc12 (centres undefined)	-4	3	-3	16896*	-6
Cc1cccc(CN2CCN(c3ncccn3)CC2)c1	?	2	0	4222	0
CCc1ccc(C2C3=C(CC(C)(C)CC3=O)Nc3c2c(=O)[nH]c2nc(C)nn32)cc1 (centres undefined)	-8	0	?	21959*	-1
COCCNc1nc(NCc2ccc(C(C)C)cc2)c2sccc2n1	1	.	0	2907	-5
